# Tests used:
# Assay type in all cases: functional
# [1] = molecular target: Solute carrier family 2, facilitated glucose transporter member 1 (Homo sapiens) (UniProt P11166); assay: ST_JUDE_LEISH: Cytotoxicity at 2uM final concentration against transgenic Leishmania Mexicana promastigotes LmGLUT1 that are glucose transport deficient and complemented with the human glucose transporter GLUT1. Activity is measured by DNA content using SYBR green in vitro
# [2] = molecular target: Hexose transporter 1 (Plasmodium falciparum) (UniProt O97467); assay: ST_JUDE_LEISH: Cytotoxicity at 2uM final concentration against transgenic Leishmania Mexicana promastigotes LmPfHT that are glucose transport deficient and complemented with the Plasmodium falciparum hexose transporter. Activity is measured by DNA content using SYBR green in vitro
# [3] = molecular target: Glucose transporter (Leishmania mexicana) (UniProt O61059); assay: ST_JUDE_LEISH: Cytotoxicity at 2uM final concentration against transgenic Leishmania Mexicana promastigotes LmGT2 that are glucose transport deficient and complemented with the L. Mexicana glucose transporter 2. Activity is measured by DNA content using SYBR green in vitro
# Solute carrier family 2, facilitated glucose transporter member 1 (Homo sapiens), sequence (P11166 whole entry): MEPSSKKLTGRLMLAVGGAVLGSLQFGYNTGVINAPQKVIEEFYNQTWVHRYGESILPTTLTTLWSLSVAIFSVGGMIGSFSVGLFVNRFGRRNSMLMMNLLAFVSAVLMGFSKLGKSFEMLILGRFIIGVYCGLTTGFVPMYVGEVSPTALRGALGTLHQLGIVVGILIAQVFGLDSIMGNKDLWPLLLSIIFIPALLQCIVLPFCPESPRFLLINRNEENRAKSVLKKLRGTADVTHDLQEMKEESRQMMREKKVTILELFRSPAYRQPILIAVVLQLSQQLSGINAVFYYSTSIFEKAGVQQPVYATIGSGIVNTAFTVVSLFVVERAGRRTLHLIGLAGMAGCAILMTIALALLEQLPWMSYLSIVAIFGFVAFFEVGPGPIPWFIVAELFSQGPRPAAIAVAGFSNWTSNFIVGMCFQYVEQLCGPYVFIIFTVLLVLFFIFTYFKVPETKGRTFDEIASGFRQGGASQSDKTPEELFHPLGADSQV
SMILES,inhibition [1] [%],inhibition [2] [%],inhibition [3] [%]
O=c1c2cccnc2sn1-c1ccccc1,0.94,0.87,0.72
COc1ccc2nc(Nc3nc4cnccc4[nH]3)sc2c1,4.17,4.93,5.34
Cc1cc(N[C@@H](CC(C)C)C(=O)NCCc2ccccc2)nc(Nc2ccccc2)n1,4.26,5.37,2.63
CCN(CC)/C(=N/C(=N)NCc1cccc(Cl)c1)NCCCCCCN/C(=N\C(=N)NCc1cccc(Cl)c1)N(CC)CC,4.23,4.83,2.27
CC(C)Sc1nc2c(c(=O)n1CCc1ccccc1)C1(CCCCC1)Cc1ccccc1-2,-1.26,-1.14,-0.83
CCCC(C)NC(=O)[C@H](CC1CCCCC1)NC(=O)c1ccc(O)c(-c2ccc(OC)cc2)c1 (some centres undefined),2.7,0.19,2.85
O=C(/C=C/c1ccc(Cl)c(Cl)c1)NCCCCCN1CCCN(C(=O)Nc2cc(F)cc(F)c2)CC1,9.22,8.04,8.86
CCCc1ccccc1OCC(O)CN(C1CCCC1)C1CCCC1 (centres undefined),6.36,6.68,5.96
CCN1C(=O)C(=NN=C(S)N2CCCC2)c2ccccc21,-0.3,-1.51,-3.35
CCCC(CNCc1ccc(Cl)c(C(F)(F)F)c1)CNc1nc2cnccc2[nH]1 (centres undefined),13.5,11.9,8.76
COC(=O)c1ccc(C(=O)NCCCCN2CCC(c3ccc4c(c3OC)CCCC4)CC2)cc1-c1ccc(C(F)(F)F)cc1,2.23,1.47,2.29
O=C(c1cc(-c2cccs2)n[nH]1)N1CCN(S(=O)(=O)c2ccc(Cl)cc2)CC1,2.31,2.77,1.76
CC(=O)Nc1nc(C)c(-c2csc(Nc3ccc(Cl)cc3)n2)s1,-0.76,-1.35,-2.23
Nc1c2c(nc3ccc(Oc4ccc(Cl)cc4)cc13)CCCC2,60.9,70.5,40.5
COc1ccc(N2CCN(c3nc(N)c4cc(OC)c(OC)cc4n3)CC2C)cc1 (centres undefined),0.19,1.45,-0.49
Cc1[nH]c(C)c(-c2ccc(-c3cccc(Cl)c3)nc2)c(=O)c1Br,0,1.07,0.63
CCCCN(CCCC)C(=O)CC(O)c1cc2c(Cl)cc(Cl)cc2c2cc(C(F)(F)F)ccc12 (centres undefined),1.87,1.18,2.43

SMILES,inhibition [1] [%],inhibition [2] [%],inhibition [3] [%]
COc1ccc(NC(=O)[C@H](CC(C)C)Nc2ccnc(NCCc3ccc(F)cc3)n2)cc1,1.22,1.43,1.38
COc1cccc(C(=O)NCCOc2ccccc2)c1Oc1ccccc1,5.14,5.7,5.15
COC(=O)c1cccc(CNCc2cccc(-c3ccc(-c4nc5ccccc5[nH]4)cc3)c2)c1,5.57,5.76,2.19
Cc1cccc(CN2CCCN(Cc3ccc(C(=O)Nc4ccc(C)c(F)c4)cc3)CC2)c1,1.23,4.06,2.11
CCCCC(CC)NC(=O)[C@H]1CNCCN1C(=O)CCCc1ccccc1 (some centres undefined),1.73,1.94,-0.61
CCOc1ccccc1C(=O)Nc1cccc(-c2nc3ncccn3c2C)c1,2.41,-0.3,-0.34
O=C(CNC1=NCCN1)Nc1ccc(NC(=O)Nc2ccc(NC(=O)CNC3=NCCN3)cc2)cc1,3.51,4.85,0.21
CCCCCCC(C)c1cc(O)c2c(c1)OC(=O)CC2(CC)c1ccccn1 (centres undefined),1.55,3.13,1.77
O=C(NCCCCCN1CCC(c2c[nH]c3ccccc23)CC1)Nc1cccc(Cl)c1,2.7,0.53,0.16
O=C(NCc1ccccc1)NC1CCN(c2ccnc3cc(Cl)ccc23)C1 (centres undefined),-2.48,0.99,0.94
CCCCOc1cc(C)nc2ccc(NC(=O)COCC(=O)Nc3ccc4nc(C)cc(OCCCC)c4c3)cc12,14.9,13.7,11.2
O=S(=O)(Nc1ccc(CCN2CCC(N3CCCCC3)CC2)cc1)c1cccc2cccnc12,3.76,3.39,1.88
Cc1sc(C)c(CNCCCNc2cc(=O)c3ccccc3[nH]2)c1Br,2.08,2,-3.4
CCOC(=O)c1ccc(-n2c(C)cc(C=C3SC(=Nc4ccccc4)N(C4CCCC4)C3=O)c2C)cc1,3.76,3.52,4.67
Cc1c(C(=O)Nc2cc(Sc3ccc(F)cc3)cc([N+](=O)[O-])c2)sc2ncn(Cc3cccc(F)c3)c(=O)c12,3.77,-2.45,7.11
CC(C)C[C@H](NC(=O)c1ccc(OCCN2CCOCC2)cc1)C(=O)N[C@H](/C=N/NC(=O)c1ccccc1)CCc1ccccc1,3.15,5.83,2.03

# Source: ChEMBL document CHEMBL3433997, “St. Jude Leishmania screening dataset” (2016)
